High-throughput results as filed in PubChem.
Most compounds without a hit are left out; they make up all but 8% or so of the library.
HCV inh = HCV inhibition; Huh7.5.1 HCVcc-Cre infection, luciferase reporter, 44 h; Potency, µM (highest dose often 41.8 µM), for the others: at the top dose activity change, negative = inhibition, most hits filed as inhibitors; hit rate 3.4% among 340,000; AID 651820; active means well fitted inhibition curve with a large enough effect; inconclusive means small, poorly fitted or top-dose-only effect, or another doubt; inactive means no such curve, though single readings can be large or run the other way; further: potency means the concentration at half of the fitted maximal effect; on the % scale 0 is the no-effect control and ±100 the full control effect
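Seed cells (1,000/well) for 4 h; treat with compound and infect with HCVcc-Cre, moi about 0.5. Incubate 44 h, then detect luciferase activity.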
FMDV inh = blocks foot and mouth disease virus. FMDV antiviral cell-based qHTS. Potency, µM (titrated, usually from 57.9 µM), without a hit: at the highest dose activity change, negative = inhibition, usual class: inhibitors. hit rate 1.2% among 410,000. AID 1159524; calls by dose curve; tested in HEK293T cells; further: read-out not given here; potency means the concentration at half of the fitted maximal effect; on the % scale 0 is the no-effect control and ±100 the full control effect; nearly all actives have a fitted effect of over 45% in size
SARS PLP yeast = SARS-CoV PLP inhibition in yeast; Potency, µM (doses to about 32.9 µM), for inactives: top-dose activity, positive = growth rescue, usual class: activators; hit rate 0.19% among 330,000; S. cerevisiae expressing SARS-CoV PLpro, growth rescue; calls by dose curve; further: potency means the concentration at half of the fitted maximal effect; 0% is about no effect; nearly all actives have a fitted effect of over 55% in size
MARV entry inh = Marburg virus entry inhibition; hit rate 1.8% among 300,000; Potency, µM (top dose mostly 37.8 µM), for the others: top-dose activity change, negative = inhibition, actives largely listed as inhibitors; AID 540276; Marburg virus pseudotyped entry inhibition, cell reporter; calls by dose curve; tested in HEK293 cells; further: potency means the concentration at half of the fitted maximal effect; on the % scale 0 is the no-effect control and ±100 the full control effect
HCMV inh = inhibitors of human cytomegalovirus | HFF cells, HCMV-luciferase reporter, 72 h; active compounds read low | activity change, negative = inhibition, % at 57.5 µM | hit rate 4.5% among 410,000 | AID 1259415; in the data active means activity change below about -60%; inconclusive means no clear call, values can overlap the other calls; inactive means above about -39%; further: on the % scale 0 is the no-effect control and ±100 the full control effect
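Human foreskin fibroblasts infected with luciferase-reporter HCMV at MOI 1 PFU/cell, compounds at two doses. Luciferase measured 72 h post infection; normalized to buffer-only basal and Salinomycin (10uM) controls.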
LASV entry inh = inhibitors of Lassa virus binding or cell entry; Lassa virus pseudotype entry inhibition, cell reporter; Potency, µM (doses to about 37.9 µM), without a hit: at the highest dose activity change, negative = inhibition, actives largely listed as inhibitors; hit rate 1.2% among 300,000; AID 540256; calls by dose curve; tested in HEK293 cells; further: potency means the concentration at half of the fitted maximal effect; on the % scale 0 is the no-effect control and ±100 the full control effect; nearly all actives have a fitted effect of over 50% in size
An asterisk follows results filed as active; ? = inconclusive; · = no result shown; ! = repeats disagree; [ ] = dose if it differs, or a comment.

SMILES | HCV inh | FMDV inh | SARS PLP yeast | MARV entry inh | HCMV inh | LASV entry inh
O=C(NCc1ccccn1)c1cc(-c2ccc(Cl)cc2)oc1C(F)(F)F | ? | -26% | -14% | · | -1 | ·
COc1ccc(C(=O)Nc2ccc(SC(F)F)cc2)cc1 | ? | 10% | -2% | ? | 42 | 15%
COC(=O)C(NC(=O)OCc1ccccc1)(c1ccc(Cl)cc1)C(Nc1ccccc1)c1ccccc1 (stereo not drawn) | · | · | · | · | 24 | ·
Cc1ccccc1C(=O)N(Cc1cccs1)C1CCS(=O)(=O)C1 (stereo not drawn) | -1% | -12% | 0% | -2%[46.1 µM] | -84* | ?
NC(=O)CCC1NC(=S)N(Cc2ccccc2)C1=O (stereo not drawn) | 2% | -14% | 1% | 8% | -67* | ?
COc1ccc(-c2oc(NC(=O)c3ccc(C)cc3)c(C#N)c2-c2ccc(OC)cc2)cc1 | -26% | 2% | 10% | ? | 9 | -24%
CC(CO)Nc1nc(SCc2ccccc2)nc2sc3c(c12)CCC3 (stereo not drawn) | 13µM* | -23% | -33% | 9% | ? | 22%
Cc1ccc2nc(-c3ccccn3)c(NC3CCCC3)n2c1 | ? | -6% | 0% | ? | -66* | ?
N#C/C(C(N)=O)=c1/ccc2c(c1)N1C3=C(CCCC3)CC3CCCCC31N=2 (stereo not drawn) | 1% | ? | 0% | 1% | -68* | -18%
COc1ccc(CN(CCC(c2ccccc2)c2ccc(OC(C)C)cc2)C(=O)CCl)cc1OC (stereo not drawn) | ? | 4.5µM* | -4% | ? | -100* | ?
Cc1cnc(SCC2CCCO2)nc1C1CCCN(Cc2nc(-c3ccccc3)cs2)C1 (stereo not drawn) | · | -16% | · | · | · | ·
COc1ccc(N2CCN(C(c3cc(OC)ccc3OC)c3nnnn3Cc3ccco3)CC2)cc1 (stereo not drawn) | 12% | 22% | -7% | 10µM*! | -33 | ?
O=C(c1n[nH]c(=O)c2ccccc12)N1CCN(c2ccc(F)cc2)CC1 | -2% | ? | 5% | -4% | -102* | -14%
O=c1cc(-c2ccccc2Cl)oc2c([N+](=O)[O-])c(O)cc(O)c12 | 5%[8.37 µM] | -12% | -53% | 18% | -72* | 17%
COC(=O)C/C=C/[C@@H](C)[C@H](OC)c1ccccc1Br | · | · | · | -11%[14.2 µM] | · | ·
COc1ccccc1Oc1coc2c(CN(C)C)c(O)ccc2c1=O | 11% | -2% | 5% | 9% | -27 | 11%
Nc1ccccc1SCC1CSc2nc3ccccc3c(=O)n21 (stereo not drawn) | -2% | -11% | 1% | · | -15 | ·
Cc1ccc2c(C)c(C(=O)Nc3ccc(S(=O)(=O)Nc4onc(C)c4C)cc3)oc2c1 | 0.5µM* | -11% | 14% | 5%[46.1 µM] | -30 | -11%[46.1 µM]
Cc1ccc(-c2nnc(SCC(=O)Nc3ccccc3F)o2)cc1 | -9% | -9% | -1% | · | -95* | ·
CC(=O)N1c2ccc(S(=O)(=O)N(C)CC(=O)N(Cc3ccccc3)C(C)C)cc2CC1C (stereo not drawn) | · | -8% | · | · | -19 | -27%[46.1 µM]
COC(=O)N/N=C/c1ccccc1Cl | 3% | -5% | 1% | 8%[46.1 µM] | -75* | ?
CCCCc1nc(NC[C@H]2CCCO2)c(C#N)c2c1COC(C)(C)C2 | · | · | · | -13% | · | ·
Cc1ccc(NC(=O)c2c(C)oc3ncn(CC(C)C)c(=O)c23)nc1 | · | -1% | · | · | -2 | 27%[46.1 µM]
CCc1cccc(NC(=O)C2CCN(S(=O)(=O)c3ccc4c(c3)CC(C)N4C(C)=O)CC2)c1 (stereo not drawn) | ? | 14µM* | -1% | · | -85* | ·
COc1cccc(NC(=O)Cn2c(=O)n(Cc3ccc4c(c3)OCO4)c(=O)c3oc4ccccc4c32)c1 | · | -13% | · | · | -20 | -1%[46.1 µM]
SMILES | HCV inh | FMDV inh | SARS PLP yeast | MARV entry inh | HCMV inh | LASV entry inh
CC(C)C(=O)Nc1ccc(C(=O)N/N=C/c2cc(Br)cc(Br)c2O)cc1 | ? | -13% | 2% | ? | -78* | ?
O=C(CSc1ccc([N+](=O)[O-])cc1)c1ccccc1 | 33% | 1% | · | ? | -73* | 6%
Cc1cccc(OCCSc2nc3ccc(NC(=O)c4cccs4)cc3s2)c1 | · | ? | · | -20%[46.1 µM] | ? | -20%[46.1 µM]
N#Cc1ccc(C(c2nnnn2C2CCCC2)N2CCC(Cc3ccccc3)CC2)cc1 (stereo not drawn) | -2% | -11% | 3% | -28% | -91* | -4%
CC(C)(C)c1ccc(Oc2ccc(NC(=O)c3cccs3)cn2)cc1 | ? | 13µM* | -4% | 13µM* | ? | ?
COc1ccc(-c2cc(-c3ccccc3)c(C#N)c(S(C)(=O)=O)n2)cc1 | 26% | 40µM* | 4% | ? | -66* | ?
Cc1ccnc(NC(=O)c2cccc(OC(F)F)c2)n1 | 17% | 35% | -2% | ? | -30 | 5%[46.1 µM]
O=C(c1ccco1)N1c2ccccc2Sc2ccccc21 | 15% | ? | -50% | 22µM* | ? | ?
Cc1cc(C)c2nc(-c3ccccc3)ccc2c1 | · | 45% | · | · | -17 | ·
NC1(N)OC(CN2C(=O)C3=C(CCCC3)C2=O)CS1 (stereo not drawn) | · | · | · | -6% | · | ·
CCC1=Nc2cc(C(=O)NCc3ccco3)ccc2Sc2ccc(Cl)cc21 | ? | -14% | -14% | ? | -67* | ?
COc1ccc(NC(=O)Nc2cccc3ccccc23)cc1OC | -18% | -5% | 1% | · | ? | ·
CCC(C)COC(=O)C(C#N)c1nc2ccccc2nc1N1CCCCC1 (stereo not drawn) | -28% | -16% | 5% | -21% | ? | -2%
CCCCCCNc1nc(-c2ccc(OC)cc2)c(CCC(=O)O)s1 | 13% | -10% | -1% | 23% | -62* | -3%
COC(=O)NC(CCc1ccccc1)C(C(C)=O)C(=O)OC (stereo not drawn) | · | · | · | -24%[14.2 µM] | · | ·
CO[C@H](C1CCCCC1)[C@H](C)C=CCC(=O)OCCCc1ccccc1 | · | · | · | 5%[14.2 µM] | · | ?
C[C@]1(C(=O)O)[C@@H]2CC[C@@H](O2)[C@@]1(C)C(=O)O | · | · | · | 4.1µM* | · | ·
O=C(Nc1c(Cl)cccc1Cl)Oc1cccc2cccnc12 | · | -9% | · | · | -98* | ·
O=[N+]([O-])c1ccc(Sc2nccn2Cc2ccccc2)cc1 | 1% | · | -3% | 3% | -77* | -16%
CCOC(=O)c1cc2c(=O)n3ccccc3nc2n(Cc2ccco2)c1=NC(=O)c1cccc(F)c1 | · | 19% | · | -29%[46.1 µM] | -13 | 0%[46.1 µM]
CCCCC(O)(CCCC)C(=O)NN(C(=O)OCC)c1ccccc1 | 8% | -19% | 8% | 2% | -3 | -3%
